ALR inh: human ALR oxidase inhibition via reduced H2O2; P55789; purified ALR, DTT oxidation, H2O2 HRP-luminol luminescence; inhibition, % (no concentration beside the values); 290,000 compounds, 3.8% hits; AID 485317;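 active = mean replicate inhibition above about 79%, with every replicate also reaching it, limit read from the data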
NRP1-CendR mod: alters CendR peptide binding to human NRP-1; FAM-RPARPAR peptide binding to NRP-1, fluorescence polarization; inhibition, % at 25 µM; AID 602438; 360,000 compounds, 0.85% hits; O14786;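 active = inhibition or corrected inhibition above about 18%, plus a signal ratio from 0.5 to 1.5, limit read from the data, passing the limit was not always enough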
PglD inh: PglD (C. jejuni) enzyme inhibition; purified PglD enzyme, DTNB colorimetric CoA detection; inhibition, % at 12.5 µM; 360,000 compounds, 0.098% hits; AID 602405; in the data active = inhibition above about 16%, passing the limit was not always enough
ERp5 block: inhibitors of human ERp5; Q15084; ERp5 insulin aggregation, absorbance 650 nm, 90 min; inhibition, % at 9.99 µM; AID 651711; 350,000 compounds, 0.05% hits;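 active = mean replicate inhibition above about 25%, with every replicate also reaching it, limit read from the data, passing the limit was not always enough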
Target sequence (Q15084 whole entry, looked up): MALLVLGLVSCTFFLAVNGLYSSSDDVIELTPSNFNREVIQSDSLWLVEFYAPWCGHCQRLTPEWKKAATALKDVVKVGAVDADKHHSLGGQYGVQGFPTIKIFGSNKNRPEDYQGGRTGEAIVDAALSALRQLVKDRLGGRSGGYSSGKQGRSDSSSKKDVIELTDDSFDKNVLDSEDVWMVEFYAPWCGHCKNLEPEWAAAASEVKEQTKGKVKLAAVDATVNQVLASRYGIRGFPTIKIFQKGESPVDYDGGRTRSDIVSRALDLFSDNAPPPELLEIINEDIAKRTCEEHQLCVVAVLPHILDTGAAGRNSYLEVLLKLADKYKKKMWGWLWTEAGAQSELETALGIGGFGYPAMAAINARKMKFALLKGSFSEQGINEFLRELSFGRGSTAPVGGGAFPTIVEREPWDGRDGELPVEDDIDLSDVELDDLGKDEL
ARNT TACC3 PPI: disruptors of human ARNT/TACC3 interaction; Q9Y6A5; AlphaScreen His-ARNT PAS-B/GST-TACC3 binding, luminescence; TACC3 fragment carries E629A point mutation; inhibition, % at 9.99 µM; 390,000 compounds, 0.66% hits; AID 623870;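 active = mean inhibition of replicates at least 50% and at least half of replicates each reaching 50%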
PDI turbidity: PDI (human) enzyme inhibition | PDI insulin aggregation turbidity, A650, 90 min | 350,000 compounds, 0.052% hits | P07237 | AID 588391 | inhibition, % at 10 µM;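 active = mean inhibition across replicates of 30% or more, whatever share of single replicates reach that level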
Large screens that a line does not name were inactive. Only a selection was taken, and hits are over-represented in it overall.

COc1ccccc1NCCC(=O)OCC(=O)NCc1ccco1	ALR inh 98.7 (no result: ERp5 block)
C/C(=C/c1ccccc1)C(=O)N1CCN(c2ccccc2F)CC1	none
CCNc1cc2oc(=O)c(CN3CCOCC3)c(C)c2cc1C	NRP1-CendR mod 24.9 (no result: ERp5 block)
COc1ccc(-c2nc(CSCC(=O)NCCC3=CCCCC3)c(C)o2)cc1OC	ALR inh 100 (no result: PglD inh, ERp5 block)
C[C@@H]1CN([C@@H](C)CO)C(=O)c2cc(/C=C/c3ccccc3)cnc2O[C@H]1CN(C)C(=O)C1CCCCC1	none (no result: ALR inh, NRP1-CendR mod, PDI turbidity)
Nc1nnc(-c2cc3ccccc3oc2=O)s1	none (no result: ALR inh, ERp5 block)
O=c1cc(CO)oc(C(Nc2ccccn2)c2ccccc2F)c1O (stereo unspecified)	ALR inh 97.0
COc1cccc(-c2nnc(SCC(=O)N3CCCc4ccccc43)o2)c1	ALR inh 87 (no result: ERp5 block)
CC(C)c1ccc(S(=O)(=O)Nc2ccc(O)c(Sc3ncn[nH]3)c2)cc1	ALR inh 98.7
Oc1ccc(/C=N/N2CCCCC2)c(O)c1	ALR inh 98
OCC1(CC2CCCCO2)CCN(C/C=C/c2ccccc2)CC1 (stereo unspecified)	none
CCCN(C)C[C@H]1Oc2ncc(C#CCC(C)C)cc2C(=O)N([C@H](C)CO)C[C@@H]1C	none (no result: ALR inh, NRP1-CendR mod, PDI turbidity)
Fc1ccc(N2CCN(C3CCC(c4ccccc4)CC3)CC2)cc1 (stereo unspecified)	none
Cc1noc(C)c1NC(=O)N(C)C[C@H]1Oc2ccc(NC(=O)Nc3ccc4c(c3)OCO4)cc2C(=O)N([C@@H](C)CO)C[C@H]1C	none (no result: ALR inh, NRP1-CendR mod, PDI turbidity)
Cc1cc(C)c(S(=O)(=O)Nc2ccc(O)c(Sc3ncn[nH]3)c2)cc1C	none (no result: PDI turbidity)
C[C@H](CO)N1C[C@H](C)[C@H](CN(C)C(=O)Nc2ccc3c(c2)OCO3)OCCCC[C@H](C)Oc2ccc(NS(=O)(=O)c3ccc(Cl)cc3)cc2C1=O	none (no result: ALR inh, NRP1-CendR mod, PDI turbidity)
CCOC(=O)N1CCN(C(=O)c2cc(COc3ccc(OC)cc3Cl)on2)CC1	NRP1-CendR mod 25
O=S(=O)(Cc1ccccc1)Nc1ccccc1	none
COC(=O)Nc1ccc(SCC(=O)c2ccccc2)cc1	ALR inh 99.1 (no result: PglD inh)
CC(C)NC(=O)Nc1ccc2c(c1)C(=O)N(C)[C@H]1CC[C@H](CC(=O)NC3CCCCC3)O[C@H]1CO2	none (no result: ALR inh, NRP1-CendR mod, ERp5 block, PDI turbidity)
COc1ccc(-c2ccccc2[C@H]2[C@@H](C#N)N(C(=O)C3CCCC3)[C@H]2CO)cc1	none (no result: ALR inh, NRP1-CendR mod, PglD inh, ARNT TACC3 PPI, PDI turbidity)
COCc1c(C(=O)NC2CCCCCC2)oc2ccccc12	ALR inh 89 (no result: PglD inh)
O=C1CC(c2ccc(O)c(O)c2)Oc2cc(O)cc(O)c21 (stereo unspecified)	ALR inh 98.8 (no result: PDI turbidity)
O=c1cc(C(F)(F)F)nc(SCc2cccc3ccccc23)[nH]1	none
O=C1C=C(NCCc2cc(Br)c(O)c(Br)c2)C(=O)c2ncccc21	NRP1-CendR mod 41.9, ARNT TACC3 PPI 64.3 (no result: ALR inh, PglD inh)
S=C(Nc1ccccc1)N1CCCN1c1ccccc1	ALR inh 87.2
COc1ccc(C2c3ccc(O)cc3Oc3ncn(Cc4ccco4)c(=N)c32)cc1OC (stereo unspecified)	PDI turbidity 33
C/C(=N\NC(=O)c1c(C)nc2ccccn12)c1ccc(N2CCOCC2)cc1	ALR inh 87 (no result: PglD inh, ARNT TACC3 PPI)
C[C@@H]1CN([C@H](C)CO)C(=O)c2cc(-c3cccc(C#N)c3)cnc2O[C@@H]1CN(C)C(=O)c1cnccn1	none (no result: ALR inh, NRP1-CendR mod, PDI turbidity)
CO[C@@H]1CN(C)C(=O)c2ccc(NS(=O)(=O)c3ccc(Cl)cc3)cc2OC[C@H](C)N(C(=O)NC(C)C)C[C@@H]1C	none (no result: ALR inh, NRP1-CendR mod, PDI turbidity)
CC1(CCc2ccccc2)NC(=S)N(c2ccccc2)N1 (stereo unspecified)	ALR inh 98.7 (no result: PglD inh)
Cc1ccc(S(=O)(=O)N2CCC(C(=O)Nc3ccc(S(=O)(=O)N4CCCC4)cc3)CC2)cc1	PDI turbidity 32 (no result: ARNT TACC3 PPI)
Cc1cccc(NNC(=O)C(=O)NNc2cccc(C)c2)c1	ALR inh 98.3
C[C@@H]1CN([C@@H](C)CO)C(=O)c2cc(C3=CCCC3)cnc2O[C@@H]1CN(C)C(=O)C1CCOCC1	none (no result: ALR inh, NRP1-CendR mod, ARNT TACC3 PPI, PDI turbidity)
CC1CCN(C(=O)N[C@@H](Cc2ccccc2)C(=O)O)CC1	NRP1-CendR mod 20 (no result: ERp5 block)
O=C(C[C@@H]1C[C@@H]2c3cc(NC(=O)NC4CCCCC4)ccc3O[C@@H]2[C@H](CO)O1)NCc1cccnc1	none (no result: ALR inh, NRP1-CendR mod, PDI turbidity)
Cc1ccc(N2CCN(S(=O)(=O)c3cccs3)CC2C)cc1 (stereo unspecified)	ALR inh 99 (no result: ARNT TACC3 PPI)

Screens: PubChem BioAssay, several laboratories
